Positions count from the first letter of the chain named.
Tests used:
Test in all cases: PBM; 200 nM protein, PBS
Conditions in all cases: dsDNA, one strand shown
[1] = biological target: HESX1 (Homo sapiens, UniProt Q9UBX0 95-180, R165K)
[2] = biological target: HESX1 (Homo sapiens, UniProt Q9UBX0 95-180)
[3] = biological target: HESX1 (Homo sapiens, UniProt Q9UBX0 95-180, R109Q)
[4] = biological target: HESX1 (Homo sapiens, UniProt Q9UBX0 95-180, P111T)
[5] = biological target: HESX1 (Homo sapiens, UniProt Q9UBX0 95-180, F115L)
[6] = biological target: ALX3 (Homo sapiens, UniProt O95076 139-225, N203Q)
[7] = biological target: ALX3 (Homo sapiens, UniProt O95076 139-225)
[8] = biological target: PROP1 (Homo sapiens, UniProt O75360 56-141)
[9] = biological target: PROP1 (Homo sapiens, UniProt O75360 56-141, R99H)
[10] = biological target: ALX3 (Homo sapiens, UniProt O95076 139-225, L168Q)
[11] = biological target: ALX3 (Homo sapiens, UniProt O95076 139-225, L168V)
[12] = biological target: PROP1 (Homo sapiens, UniProt O75360 56-141, F88S)
[13] = biological target: ALX3 (Homo sapiens, UniProt O95076 139-225, N203S)
[14] = biological target: T1, NKX2-6 (Homo sapiens, UniProt A6NCS4 118-204)
T1 sequence: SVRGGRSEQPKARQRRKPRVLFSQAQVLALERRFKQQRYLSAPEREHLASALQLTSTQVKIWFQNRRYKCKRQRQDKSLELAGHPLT

[15] = biological target: T2, NKX2-6 (Homo sapiens, UniProt A6NCS4 118-204, F151L)
T2 sequence: T1 sequence with F34L

[16] = biological target: VAX1 (Homo sapiens, UniProt Q5SQQ9 86-172)
[17] = biological target: VAX1 (Homo sapiens, UniProt Q5SQQ9 86-172, T142I)
[18] = biological target: VAX1 (Homo sapiens, UniProt Q5SQQ9 86-172, K157R)
[19] = biological target: PITX2 (Homo sapiens, UniProt Q99697 72-157)

HESX1 (Homo sapiens, UniProt Q9UBX0 95-180), sequence (Q9UBX0 95-180): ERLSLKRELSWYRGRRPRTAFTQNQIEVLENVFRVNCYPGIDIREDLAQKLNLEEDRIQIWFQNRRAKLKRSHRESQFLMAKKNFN
ALX3 (Homo sapiens, UniProt O95076 139-225), sequence (O95076 139-225): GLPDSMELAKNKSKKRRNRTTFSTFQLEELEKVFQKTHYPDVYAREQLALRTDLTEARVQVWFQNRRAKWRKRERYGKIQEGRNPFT
HESX1 (Homo sapiens, UniProt Q9UBX0 95-180, P111T), sequence (Q9UBX0 95-180 P111T): as the sequence (Q9UBX0 95-180) above, with P17T counted along it
ALX3 (Homo sapiens, UniProt O95076 139-225, N203S), sequence (O95076 139-225 N203S): as the sequence (O95076 139-225) above, with N65S counted along it
HESX1 (Homo sapiens, UniProt Q9UBX0 95-180, R109Q), sequence (Q9UBX0 95-180 R109Q): as the sequence (Q9UBX0 95-180) above, with R15Q counted along it
PROP1 (Homo sapiens, UniProt O75360 56-141, R99H), sequence (O75360 56-141 R99H): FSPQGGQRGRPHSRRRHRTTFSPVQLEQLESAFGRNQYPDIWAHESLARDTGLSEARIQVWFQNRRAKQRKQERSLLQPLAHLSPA
HESX1 (Homo sapiens, UniProt Q9UBX0 95-180, R165K), sequence (Q9UBX0 95-180 R165K): as the sequence (Q9UBX0 95-180) above, with R71K counted along it
ALX3 (Homo sapiens, UniProt O95076 139-225, L168V), sequence (O95076 139-225 L168V): as the sequence (O95076 139-225) above, with L30V counted along it
PROP1 (Homo sapiens, UniProt O75360 56-141, F88S), sequence (O75360 56-141 F88S): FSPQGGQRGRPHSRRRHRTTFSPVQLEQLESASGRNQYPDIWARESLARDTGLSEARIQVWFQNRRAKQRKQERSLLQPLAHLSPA
HESX1 (Homo sapiens, UniProt Q9UBX0 95-180, F115L), sequence (Q9UBX0 95-180 F115L): as the sequence (Q9UBX0 95-180) above, with F21L counted along it
ALX3 (Homo sapiens, UniProt O95076 139-225, L168Q), sequence (O95076 139-225 L168Q): as the sequence (O95076 139-225) above, with L30Q counted along it
ALX3 (Homo sapiens, UniProt O95076 139-225, N203Q), sequence (O95076 139-225 N203Q): as the sequence (O95076 139-225) above, with N65Q counted along it
PROP1 (Homo sapiens, UniProt O75360 56-141), sequence (O75360 56-141): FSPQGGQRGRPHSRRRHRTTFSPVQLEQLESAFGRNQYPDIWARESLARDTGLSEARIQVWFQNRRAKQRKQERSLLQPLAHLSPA
VAX1 (Homo sapiens, UniProt Q5SQQ9 86-172, K157R), sequence (Q5SQQ9 86-172 K157R): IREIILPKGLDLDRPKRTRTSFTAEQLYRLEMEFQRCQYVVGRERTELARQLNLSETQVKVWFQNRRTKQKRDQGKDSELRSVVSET
VAX1 (Homo sapiens, UniProt Q5SQQ9 86-172), sequence (Q5SQQ9 86-172): as the sequence (Q5SQQ9 86-172 K157R) above, with R72K counted along it
VAX1 (Homo sapiens, UniProt Q5SQQ9 86-172, T142I), sequence (Q5SQQ9 86-172 T142I): as the sequence (Q5SQQ9 86-172 K157R) above, with T57I, R72K counted along it

In the case of CGCCAGGC, the binding signal [1] is reported as 6.38 upbm affinity estimate (log intensity, higher = more binding, comparable within an allelic series), the binding signal [2] is reported as 6.37 upbm affinity estimate (log intensity, higher = more binding, comparable within an allelic series) and the binding signal [3] is reported as 6.46 upbm affinity estimate (log intensity, higher = more binding, comparable within an allelic series). For the same sequence, the binding signal [4] was 6.32 upbm affinity estimate (log intensity, higher = more binding, comparable within an allelic series) and the binding signal [5] was 6.44 upbm affinity estimate (log intensity, higher = more binding, comparable within an allelic series).

CGACGTTC was tested, and the binding signal [1] was 6.45 upbm affinity estimate (log intensity, higher = more binding, comparable within an allelic series), the binding signal [2] was 6.3 upbm affinity estimate (log intensity, higher = more binding, comparable within an allelic series) and the binding signal [3] was 6.42 upbm affinity estimate (log intensity, higher = more binding, comparable within an allelic series). For the same sequence, the binding signal [4] was 6.41 upbm affinity estimate (log intensity, higher = more binding, comparable within an allelic series) and the binding signal [5] was 6.52 upbm affinity estimate (log intensity, higher = more binding, comparable within an allelic series).

For CACCCCCC, the binding signal [1] was 6.39 upbm affinity estimate (log intensity, higher = more binding, comparable within an allelic series), the binding signal [2] was 6.4 upbm affinity estimate (log intensity, higher = more binding, comparable within an allelic series) and the binding signal [6] was 7.67 upbm affinity estimate (log intensity, higher = more binding, comparable within an allelic series). For the same sequence, the binding signal [7] was 7.7 upbm affinity estimate (log intensity, higher = more binding, comparable within an allelic series), the binding signal [8] was 6.46 upbm affinity estimate (log intensity, higher = more binding, comparable within an allelic series) and the binding signal [3] was 6.54 upbm affinity estimate (log intensity, higher = more binding, comparable within an allelic series). For the same sequence, the binding signal [9] was 6.42 upbm affinity estimate (log intensity, higher = more binding, comparable within an allelic series), the binding signal [10] was 7.45 upbm affinity estimate (log intensity, higher = more binding, comparable within an allelic series) and the binding signal [4] was 6.38 upbm affinity estimate (log intensity, higher = more binding, comparable within an allelic series). The binding signal [11] was 7.59 upbm affinity estimate (log intensity, higher = more binding, comparable within an allelic series), the binding signal [12] was 6 upbm affinity estimate (log intensity, higher = more binding, comparable within an allelic series) and the binding signal [5] was 6.45 upbm affinity estimate (log intensity, higher = more binding, comparable within an allelic series). For the same sequence, the binding signal [13] was 7.71 upbm affinity estimate (log intensity, higher = more binding, comparable within an allelic series).

CGCCCAAG was tested, and the binding signal [1] was 6.57 upbm affinity estimate (log intensity, higher = more binding, comparable within an allelic series), the binding signal [2] was 6.59 upbm affinity estimate (log intensity, higher = more binding, comparable within an allelic series) and the binding signal [6] was 7.75 upbm affinity estimate (log intensity, higher = more binding, comparable within an allelic series). The binding signal [7] was 7.67 upbm affinity estimate (log intensity, higher = more binding, comparable within an allelic series), the binding signal [3] was 6.54 upbm affinity estimate (log intensity, higher = more binding, comparable within an allelic series) and the binding signal [10] was 7.8 upbm affinity estimate (log intensity, higher = more binding, comparable within an allelic series). The binding signal [4] was 6.5 upbm affinity estimate (log intensity, higher = more binding, comparable within an allelic series), the binding signal [11] was 7.74 upbm affinity estimate (log intensity, higher = more binding, comparable within an allelic series) and the binding signal [5] was 6.55 upbm affinity estimate (log intensity, higher = more binding, comparable within an allelic series). The binding signal [13] was 7.78 upbm affinity estimate (log intensity, higher = more binding, comparable within an allelic series).

For CTAGGGCC, the binding signal [1] was 6.49 upbm affinity estimate (log intensity, higher = more binding, comparable within an allelic series), the binding signal [2] was 6.45 upbm affinity estimate (log intensity, higher = more binding, comparable within an allelic series) and the binding signal [6] was 7.79 upbm affinity estimate (log intensity, higher = more binding, comparable within an allelic series). For the same sequence, the binding signal [7] was 7.79 upbm affinity estimate (log intensity, higher = more binding, comparable within an allelic series), the binding signal [3] was 6.47 upbm affinity estimate (log intensity, higher = more binding, comparable within an allelic series) and the binding signal [10] was 7.79 upbm affinity estimate (log intensity, higher = more binding, comparable within an allelic series). The binding signal [4] was 6.36 upbm affinity estimate (log intensity, higher = more binding, comparable within an allelic series), the binding signal [11] was 7.77 upbm affinity estimate (log intensity, higher = more binding, comparable within an allelic series) and the binding signal [5] was 6.42 upbm affinity estimate (log intensity, higher = more binding, comparable within an allelic series). For the same sequence, the binding signal [13] was 7.79 upbm affinity estimate (log intensity, higher = more binding, comparable within an allelic series).

With AGATTGGG the binding signal [1] was 7.4 upbm affinity estimate (log intensity, higher = more binding, comparable within an allelic series), the binding signal [2] was 7.61 upbm affinity estimate (log intensity, higher = more binding, comparable within an allelic series) and the binding signal [3] was 7.3 upbm affinity estimate (log intensity, higher = more binding, comparable within an allelic series). The binding signal [4] was 7.23 upbm affinity estimate (log intensity, higher = more binding, comparable within an allelic series).

In the case of CTTGGCGA, the binding signal [1] is reported as 6.46 upbm affinity estimate (log intensity, higher = more binding, comparable within an allelic series), the binding signal [2] is reported as 6.46 upbm affinity estimate (log intensity, higher = more binding, comparable within an allelic series) and the binding signal [8] is reported as 6.63 upbm affinity estimate (log intensity, higher = more binding, comparable within an allelic series). The binding signal [3] was 6.48 upbm affinity estimate (log intensity, higher = more binding, comparable within an allelic series), the binding signal [9] was 6.61 upbm affinity estimate (log intensity, higher = more binding, comparable within an allelic series) and the binding signal [4] was 6.51 upbm affinity estimate (log intensity, higher = more binding, comparable within an allelic series). The binding signal [12] was 6.64 upbm affinity estimate (log intensity, higher = more binding, comparable within an allelic series) and the binding signal [5] was 6.53 upbm affinity estimate (log intensity, higher = more binding, comparable within an allelic series).

For ATTAGCGA, the binding signal [1] was 9.89 upbm affinity estimate (log intensity, higher = more binding, comparable within an allelic series), the binding signal [2] was 10.1 upbm affinity estimate (log intensity, higher = more binding, comparable within an allelic series) and the binding signal [8] was 10.2 upbm affinity estimate (log intensity, higher = more binding, comparable within an allelic series). For the same sequence, the binding signal [9] was 9.94 upbm affinity estimate (log intensity, higher = more binding, comparable within an allelic series), the binding signal [4] was 8.88 upbm affinity estimate (log intensity, higher = more binding, comparable within an allelic series) and the binding signal [12] was 7.4 upbm affinity estimate (log intensity, higher = more binding, comparable within an allelic series).

CACCCGGC was tested, and the binding signal [1] was 6.47 upbm affinity estimate (log intensity, higher = more binding, comparable within an allelic series), the binding signal [2] was 6.48 upbm affinity estimate (log intensity, higher = more binding, comparable within an allelic series) and the binding signal [14] was 9.18 upbm affinity estimate (log intensity, higher = more binding, comparable within an allelic series). The binding signal [3] was 6.53 upbm affinity estimate (log intensity, higher = more binding, comparable within an allelic series), the binding signal [4] was 6.47 upbm affinity estimate (log intensity, higher = more binding, comparable within an allelic series) and the binding signal [15] was 9.14 upbm affinity estimate (log intensity, higher = more binding, comparable within an allelic series). The binding signal [5] was 6.3 upbm affinity estimate (log intensity, higher = more binding, comparable within an allelic series).

In the case of CAAGCCGC, the binding signal [1] is reported as 6.58 upbm affinity estimate (log intensity, higher = more binding, comparable within an allelic series), the binding signal [2] is reported as 6.44 upbm affinity estimate (log intensity, higher = more binding, comparable within an allelic series) and the binding signal [8] is reported as 6.56 upbm affinity estimate (log intensity, higher = more binding, comparable within an allelic series). For the same sequence, the binding signal [3] was 6.54 upbm affinity estimate (log intensity, higher = more binding, comparable within an allelic series), the binding signal [9] was 6.8 upbm affinity estimate (log intensity, higher = more binding, comparable within an allelic series) and the binding signal [4] was 6.58 upbm affinity estimate (log intensity, higher = more binding, comparable within an allelic series). The binding signal [12] was 6.57 upbm affinity estimate (log intensity, higher = more binding, comparable within an allelic series) and the binding signal [5] was 6.56 upbm affinity estimate (log intensity, higher = more binding, comparable within an allelic series).

For GCGTGGCC, the binding signal [1] was 6.46 upbm affinity estimate (log intensity, higher = more binding, comparable within an allelic series), the binding signal [2] was 6.31 upbm affinity estimate (log intensity, higher = more binding, comparable within an allelic series) and the binding signal [3] was 6.39 upbm affinity estimate (log intensity, higher = more binding, comparable within an allelic series). The binding signal [16] was 7.21 upbm affinity estimate (log intensity, higher = more binding, comparable within an allelic series), the binding signal [4] was 6.37 upbm affinity estimate (log intensity, higher = more binding, comparable within an allelic series) and the binding signal [5] was 6.39 upbm affinity estimate (log intensity, higher = more binding, comparable within an allelic series). For the same sequence, the binding signal [17] was 7.36 upbm affinity estimate (log intensity, higher = more binding, comparable within an allelic series) and the binding signal [18] was 6.97 upbm affinity estimate (log intensity, higher = more binding, comparable within an allelic series).

CAGTGCCG was tested, and the binding signal [1] was 6.35 upbm affinity estimate (log intensity, higher = more binding, comparable within an allelic series), the binding signal [2] was 6.41 upbm affinity estimate (log intensity, higher = more binding, comparable within an allelic series) and the binding signal [3] was 6.49 upbm affinity estimate (log intensity, higher = more binding, comparable within an allelic series). For the same sequence, the binding signal [16] was 7.15 upbm affinity estimate (log intensity, higher = more binding, comparable within an allelic series), the binding signal [4] was 6.42 upbm affinity estimate (log intensity, higher = more binding, comparable within an allelic series) and the binding signal [5] was 6.53 upbm affinity estimate (log intensity, higher = more binding, comparable within an allelic series). For the same sequence, the binding signal [17] was 7.27 upbm affinity estimate (log intensity, higher = more binding, comparable within an allelic series) and the binding signal [18] was 7.09 upbm affinity estimate (log intensity, higher = more binding, comparable within an allelic series).

With AGTTCAGC the binding signal [1] was 6.57 upbm affinity estimate (log intensity, higher = more binding, comparable within an allelic series), the binding signal [2] was 6.45 upbm affinity estimate (log intensity, higher = more binding, comparable within an allelic series) and the binding signal [3] was 6.48 upbm affinity estimate (log intensity, higher = more binding, comparable within an allelic series). The binding signal [4] was 6.48 upbm affinity estimate (log intensity, higher = more binding, comparable within an allelic series) and the binding signal [5] was 6.59 upbm affinity estimate (log intensity, higher = more binding, comparable within an allelic series).

For AGGTGGCC, the binding signal [1] was 6.42 upbm affinity estimate (log intensity, higher = more binding, comparable within an allelic series), the binding signal [2] was 6.42 upbm affinity estimate (log intensity, higher = more binding, comparable within an allelic series) and the binding signal [3] was 6.5 upbm affinity estimate (log intensity, higher = more binding, comparable within an allelic series). For the same sequence, the binding signal [4] was 6.47 upbm affinity estimate (log intensity, higher = more binding, comparable within an allelic series) and the binding signal [5] was 6.46 upbm affinity estimate (log intensity, higher = more binding, comparable within an allelic series).

With AGCCTCGC the binding signal [1] was 6.43 upbm affinity estimate (log intensity, higher = more binding, comparable within an allelic series), the binding signal [2] was 6.5 upbm affinity estimate (log intensity, higher = more binding, comparable within an allelic series) and the binding signal [3] was 6.45 upbm affinity estimate (log intensity, higher = more binding, comparable within an allelic series). For the same sequence, the binding signal [4] was 6.49 upbm affinity estimate (log intensity, higher = more binding, comparable within an allelic series) and the binding signal [5] was 6.46 upbm affinity estimate (log intensity, higher = more binding, comparable within an allelic series).

CTGCCAGC was tested, and the binding signal [1] was 6.31 upbm affinity estimate (log intensity, higher = more binding, comparable within an allelic series), the binding signal [2] was 6.34 upbm affinity estimate (log intensity, higher = more binding, comparable within an allelic series) and the binding signal [14] was 9.39 upbm affinity estimate (log intensity, higher = more binding, comparable within an allelic series). The binding signal [19] was 8.09 upbm affinity estimate (log intensity, higher = more binding, comparable within an allelic series), the binding signal [3] was 6.43 upbm affinity estimate (log intensity, higher = more binding, comparable within an allelic series) and the binding signal [4] was 6.51 upbm affinity estimate (log intensity, higher = more binding, comparable within an allelic series). For the same sequence, the binding signal [15] was 9.37 upbm affinity estimate (log intensity, higher = more binding, comparable within an allelic series) and the binding signal [5] was 6.4 upbm affinity estimate (log intensity, higher = more binding, comparable within an allelic series).

Source: PMC11006913
